Experimental data: PubChem BioAssay (EPA / NIEHS)
Some compounds were tested as several samples or in several runs, with calls that do not always agree. Calls of active or inactive are those of the source. How the source made its calls: active means hit-call score of the fitted dose curve at least 0.9, where 1 is the maximum; inactive means score below 0.9.

Tests used:
[1] = read-out: TIMP metallopeptidase inhibitor 1 (TIMP1), TIMP1 (gene 7076); assay: BSK_hDFCGF_TIMP1: BioMAP Diversity Plus: hDFCGF Assay for TIMP metallopeptidase inhibitor 1 (TIMP1) Biomarker Activity (AID 2283062); conditions: primary human foreskin fibroblasts; actives raise or lower the signal
Summary of the method: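 Human skin fibroblasts (primary), hDFCGF system; compound exposure 24 h; TIMP-1 by ELISA; bidirectional fit vs DMSO negative control; overt cytotoxicity by SRB in parallel wells.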

[2] = read-out: Monokine induced gamma interferon (MIG), CXCL9 (gene 4283); assay: BSK_hDFCGF_MIG: BioMAP Diversity Plus: hDFCGF Assay for Monokine induced gamma interferon (MIG) Biomarker Activity (AID 2283063); conditions: primary human foreskin fibroblasts; actives raise or lower the signal
Summary of the method: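 Chemicals were added to primary human foreskin fibroblast cultures, which were sampled 24 h later. MIG levels were then quantified by ELISA and responses fitted in both directions relative to DMSO.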

[3] = read-out: Matrix Metallopeptidase 1 (MMP1), MMP1 (gene 4312); assay: BSK_hDFCGF_MMP1: BioMAP Diversity Plus: hDFCGF Assay for Matrix Metallopeptidase 1 (MMP1) Biomarker Activity (AID 2283064); conditions: primary human foreskin fibroblasts; actives raise or lower the signal
Summary of the method: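 Human foreskin fibroblasts exposed to chemical for 24 h; MMP1 detected by ELISA, with DMSO as baseline for bidirectional fitting.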

[4] = read-out: Plasminogen activator inhibitor-1 (PAI1), SERPINE1 (gene 5054); assay: BSK_hDFCGF_PAI1: BioMAP Diversity Plus: hDFCGF Assay for Plasminogen activator inhibitor-1 (PAI1) Biomarker Activity (AID 2283066); conditions: primary human foreskin fibroblasts; actives raise or lower the signal
Summary of the method: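 Fibroblasts from human foreskin were treated with test chemical. After 24 h, PAI-1 was measured by ELISA. Activity was fitted in both directions relative to DMSO.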

[5] = read-out: Intercellular Adhesion Molecule 1 (ICAM1), ICAM1 (gene 3383); assay: BSK_KF3CT_ICAM1: BioMAP Diversity Plus: KF3CT Assay for Intercellular Adhesion Molecule 1 (ICAM1) Biomarker Activity (AID 2283067); conditions: primary human keratinocytes with fibroblasts; actives raise or lower the signal
Summary of the method: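 ICAM-1 levels are measured by ELISA 24 h after dosing a primary human co-culture of keratinocytes and foreskin fibroblasts. Activity in either direction is fitted relative to DMSO vehicle.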

[6] = read-out: Interferon-gamma inducible Protein 10 (IP10), CXCL10 (gene 3627); assay: BSK_KF3CT_IP10: BioMAP Diversity Plus: KF3CT Assay for Interferon-gamma inducible Protein 10 (IP10) Biomarker Activity (AID 2283068); conditions: primary human keratinocytes with fibroblasts; actives raise or lower the signal
Summary of the method: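 In a primary skin co-culture of keratinocytes and fibroblasts, IP-10 is quantified by ELISA at 24 h after dosing. SRB staining of parallel wells monitors overt toxicity. Curves are fitted both directions against DMSO.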

[7] = BSK_KF3CT_SRB: Viability Assessment in the BioMAP Diversity Plus: KF3CT Assay (AID 2283069); conditions: primary human keratinocytes with fibroblasts;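 further: read 24 h after compound addition; fitted for both signal gain and loss against DMSO baseline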
Summary of the method: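 Overt cytotoxicity is assessed as total protein by sulforhodamine B staining in parallel human skin co-cultures at 24 h after dosing. DMSO serves as negative control and baseline.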

[8] = read-out: Interleukin-1 alpha (IL1a), IL1A (gene 3552); assay: BSK_KF3CT_IL1a: BioMAP Diversity Plus: KF3CT Assay for Interleukin-1 alpha (IL1a) Biomarker Activity (AID 2283070); conditions: primary human keratinocytes with fibroblasts; actives raise or lower the signal
Summary of the method: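 Readout is IL-1a level by ELISA, compared bidirectionally with DMSO as baseline. Cells: human keratinocytes co-cultured with foreskin fibroblasts, harvested 24 h post-dose.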

[9] = read-out: TIMP metallopeptidase inhibitor 2 (TIMP2), TIMP2 (gene 7077); assay: BSK_KF3CT_TIMP2: BioMAP Diversity Plus: KF3CT Assay for TIMP metallopeptidase inhibitor 2 (TIMP2) Biomarker Activity (AID 2283071); conditions: primary human keratinocytes with fibroblasts; actives raise or lower the signal
Summary of the method: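 Chemicals were dosed onto human skin primary co-cultures of keratinocytes and foreskin fibroblasts, and TIMP-2 was measured by ELISA after 24 hours. Activity in either direction was fitted relative to DMSO.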

[10] = read-out: C-C motif chemokine 2 (Homo sapiens) (UniProt P13500); assay: BSK_KF3CT_MCP1: BioMAP Diversity Plus: KF3CT Assay for Monocyte Chemoattractant Protein 1 (MCP1/CCL2) Biomarker Activity (AID 2283073); conditions: primary human keratinocytes with fibroblasts; actives raise or lower the signal
Summary of the method: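 ELISA readout of MCP-1 after 24 h chemical dosing of a human skin primary co-culture of keratinocytes and foreskin fibroblasts. Activity was fitted in both directions against DMSO.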

[11] = read-out: Matrix Metallopeptidase 9 (MMP9), MMP9 (gene 4318); assay: BSK_KF3CT_MMP9: BioMAP Diversity Plus: KF3CT Assay for Matrix Metallopeptidase 9 (MMP9) Biomarker Activity (AID 2283074); conditions: primary human keratinocytes with fibroblasts; actives raise or lower the signal
Summary of the method: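 Values come from bidirectional fitting relative to DMSO of MMP-9 levels, which were measured by ELISA. Measurements were taken 24 h after chemical dosing of a keratinocyte and foreskin fibroblast co-culture.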

[12] = read-out: urokinase plasminogen activator (uPA), PLAU (gene 5328); assay: BSK_KF3CT_uPA: BioMAP Diversity Plus: KF3CT Assay for urokinase plasminogen activator (uPA) Biomarker Activity (AID 2283075); conditions: primary human keratinocytes with fibroblasts; actives raise or lower the signal
Summary of the method: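 Values derive from bidirectional fitting against DMSO controls. Keratinocyte/foreskin fibroblast co-cultures received chemical; 24 h later uPA was detected by ELISA, with SRB total-protein staining in parallel wells for overt cytotoxicity.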

CD40, CD40 (gene 958) = assay: BSK_LPS_CD40: BioMAP Diversity Plus: LPS Assay for CD40 Biomarker Activity (AID 2283076); conditions: primary human HUVEC with PBMC; actives raise or lower the signal
Summary of the method: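 Cells were dosed, incubated 24 h, then assayed for CD40 by ELISA. Gain or loss of signal was analysed relative to DMSO controls. The culture paired human umbilical vein endothelium with peripheral blood mononuclear cells.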

[13] = read-out: E-selectin (Homo sapiens) (UniProt P16581); assay: BSK_LPS_Eselectin: BioMAP Diversity Plus: LPS Assay for Eselectin Biomarker Activity (AID 2283077); conditions: primary human HUVEC with PBMC; actives raise or lower the signal
Summary of the method: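 Primary human vascular co-culture (endothelium plus PBMC) was dosed with chemical, then E-selectin quantified by ELISA at 24 h. Endpoint values derive from bidirectional curve fitting relative to DMSO.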

[14] = BSK_LPS_SRB: Viability Assessment in the BioMAP Diversity Plus: LPS Assay (AID 2283079); conditions: primary human HUVEC with PBMC;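 further: total protein by sulforhodamine B absorbance as a cytotoxicity measure; measured one day after compound addition; fitted in both directions against DMSO so loss or gain of signal counts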
Summary of the method: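 Readout is SRB absorbance at 560 nm (0.1% stain, TCA-fixed parallel cultures) as a total-protein cytotoxicity measure. Cells: primary human umbilical vein endothelium plus peripheral blood mononuclear cells, 24 h after chemical exposure; DMSO served as baseline.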

[15] = read-out: Interleukin-1 alpha (IL1a), IL1A (gene 3552); assay: BSK_LPS_IL1a: BioMAP Diversity Plus: LPS Assay for Interleukin-1 alpha (IL1a) Biomarker Activity (AID 2283080); conditions: primary human HUVEC with PBMC; actives raise or lower the signal
Summary of the method: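 ELISA read-out of IL-1 alpha from a human primary vascular co-culture (endothelium plus PBMC) under LPS, sampled 24 hours post-dosing. Activity was fitted in both directions relative to DMSO controls.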

[16] = read-out: Monocyte Chemoattractant Protein-1 (MCP1), CCL2 (gene 6347); assay: BSK_LPS_MCP1: BioMAP Diversity Plus: LPS Assay for Monocyte Chemoattractant Protein-1 (MCP1) Biomarker Activity (AID 2283081); conditions: primary human HUVEC with PBMC; actives raise or lower the signal;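 on AC50: co-culture stimulated with LPS; secreted MCP-1 protein quantified by ELISA in culture supernatant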
Summary of the method: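 Human endothelial–PBMC co-cultures were dosed with chemical, then LPS-driven MCP-1 levels were quantified by ELISA at 24 h. Activity in either direction was fitted versus DMSO negative control.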

[17] = read-out: Transforming growth factor beta 1 (TGFb1), TGFB1 (gene 7040); assay: BSK_KF3CT_TGFb1: BioMAP Diversity Plus: KF3CT Assay for Transforming growth factor beta 1 (TGFb1) Biomarker Activity (AID 2283072); conditions: primary human keratinocytes with fibroblasts; actives raise or lower the signal
Summary of the method: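 KF3CT co-culture (keratinocytes + fibroblasts), 24 h exposure → TGF-b1 ELISA → bidirectional fit, DMSO = baseline. Parallel SRB total-protein staining (0.1% SRB, 10% TCA fixation, 560 nm) for cytotoxicity.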

Measured: AC50

E-selectin (Homo sapiens), sequence (P16581 whole entry, looked up): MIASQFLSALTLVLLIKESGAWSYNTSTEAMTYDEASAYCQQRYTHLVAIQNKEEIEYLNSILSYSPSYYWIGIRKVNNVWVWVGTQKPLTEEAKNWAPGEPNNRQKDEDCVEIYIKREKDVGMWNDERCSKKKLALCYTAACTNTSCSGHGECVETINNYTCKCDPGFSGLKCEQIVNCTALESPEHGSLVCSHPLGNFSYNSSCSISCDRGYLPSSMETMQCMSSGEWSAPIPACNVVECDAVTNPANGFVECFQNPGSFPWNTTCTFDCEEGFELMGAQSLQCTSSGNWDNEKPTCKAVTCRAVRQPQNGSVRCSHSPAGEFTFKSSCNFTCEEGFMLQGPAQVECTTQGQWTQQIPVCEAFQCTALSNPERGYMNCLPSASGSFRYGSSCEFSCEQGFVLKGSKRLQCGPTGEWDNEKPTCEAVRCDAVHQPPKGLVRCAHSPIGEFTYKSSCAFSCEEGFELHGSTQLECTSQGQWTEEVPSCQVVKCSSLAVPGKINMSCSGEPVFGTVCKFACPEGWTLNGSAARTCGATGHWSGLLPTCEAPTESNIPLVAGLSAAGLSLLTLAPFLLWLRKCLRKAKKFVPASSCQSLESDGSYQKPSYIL

OC1OC[C@@H](O)[C@H](O)[C@H]1O (stereo partly drawn)
not listed: [17]
inactive: all other assays above

C=CCOC(=O)CCC1CCCCC1
not listed: [17]
inactive: all other assays above

CC[Si](OC(C)=O)(OC(C)=O)OC(C)=O
inactive: [1] | [2] | [3] | [4] | [5] | [6] | [7] | [8] | [9] | [10] | [11] | [12] | CD40, CD40 (gene 958) | [13] | [14] | [15] | [16]
active: CD40, CD40 (gene 958) 626 nM

COc1cc(C=O)ccc1OC(=O)C(C)C
not listed: [17]
inactive: all other assays above

CCn1c2ccccc2c2cc(N)ccc21
active: [9] 1490 nM | CD40, CD40 (gene 958) 5630 nM | [15] 653 nM | [16] 1240 nM
inactive: all other assays above

Cc1ccc2n[nH]nc2c1
inactive: all assays above

Cc1ccc(Nc2ccc(O)c3c2C(=O)c2ccccc2C3=O)cc1
active: [4] 1610 nM
inactive: all other assays above
